Experimental data from PubChem BioAssay (EPA / NIEHS).
Active and inactive are the calls of the source. The calls were made as follows: active = hit-call score of the fitted dose curve at least 0.9, where 1 is the maximum; inactive = score below 0.9.

Tests used:
Details in all cases: mRNA level, 48 h; actives raise or lower the signal
[1] = read-out: Cytochrome P450 (CYP1A2), CYP1A2 (gene 1544); experiment: LTEA_HepaRG_CYP1A2: Life Technologies and Expression Analysis (LTEA) Assay for Cytochrome P450 (CYP1A2) using HepaRG (AID 2283479);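 as to AC50: TaqMan qRT-PCR transcript level normalized to ACTB GAPDH and POLR2A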
In short: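 CYP1A2 transcript measured by TaqMan qRT-PCR against three housekeeping genes after 48-hour chemical exposure of HepaRG cells. Eight-point half-log series topping at 100 uM in 0.5% DMSO, duplicates; gain or loss fitted relative to vehicle.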

[2] = read-out: cysteine-aspartic acid protease (CASP8), CASP8 (gene 841); experiment: LTEA_HepaRG_CASP8: Life Technologies and Expression Analysis (LTEA) Assay for cysteine-aspartic acid protease (CASP8) using HepaRG (AID 2283480)
In short: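 HepaRG, 48 h exposure, duplicate wells; 8 conc, half-log from 100 uM, 0.5% DMSO. Serum-free induction medium. CASP8 mRNA by TaqMan qRT-PCR, norm. ACTB/GAPDH/POLR2A; gain/loss fitted vs DMSO.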

[3] = read-out: Cytochrome P450 (CYP2B6), CYP2B6 (gene 1555); experiment: LTEA_HepaRG_CYP2B6: Life Technologies and Expression Analysis (LTEA) Assay for Cytochrome P450 (CYP2B6) using HepaRG (AID 2283481)
In short: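 CYP2B6 transcript level quantified by qRT-PCR against three housekeeping genes, fitted bidirectionally relative to DMSO. HepaRG cultures received chemicals for 48 h, 8-point half-log series from 100 uM in 0.5% DMSO, duplicate wells, serum-free induction medium.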

[4] = read-out: Cytochrome P450 2C19 (Homo sapiens) (UniProt P33261); experiment: LTEA_HepaRG_CYP2C19: Life Technologies and Expression Analysis (LTEA) Assay for CYP2C19 using HepaRG (AID 2283482)
In short: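 CYP2C19 transcript levels by qRT-PCR, normalized to three housekeeping genes, in HepaRG cells after 48 h chemical exposure. Eight-point half-log series topping at 100 uM, 0.5% DMSO vehicle. Increases and decreases both fitted against DMSO.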

CYP2C8 (gene 1558) = experiment: LTEA_HepaRG_CYP2C8: Life Technologies and Expression Analysis (LTEA) Assay for CYP2C8 using HepaRG (AID 2283483)
In short: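 CYP2C8 mRNA induction or loss, by qRT-PCR normalized to ACTB/GAPDH/POLR2A, is read in HepaRG cells after 48 h treatment. Concentrations run from 100 uM down in half-log dilutions, with 0.5% DMSO as vehicle and baseline.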

CYP2C9 (gene 1559) = experiment: LTEA_HepaRG_CYP2C9: Life Technologies and Expression Analysis (LTEA) Assay for CYP2C9 using HepaRG (AID 2283484)
In short: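 Cells plated 48 h, switched to serum-free induction medium, then treated in duplicate for 48 h at eight concentrations (max 100 uM, 0.5% DMSO). RNA then analysed by qRT-PCR for CYP2C9; curves fitted in both directions relative to DMSO.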

CYP4A11 (gene 1579) = experiment: LTEA_HepaRG_CYP4A11: Life Technologies and Expression Analysis (LTEA) Assay for CYP4A11 using HepaRG (AID 2283486)
In short: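 Readout is CYP4A11 transcript level by qRT-PCR, normalized to three housekeeping genes and fitted bidirectionally against 0.5% DMSO. Human HepaRG cells were treated 48 h, in duplicate, with an 8-point half-log series topping at 100 uM.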

[5] = read-out: Cytochrome P450 3A4 (Homo sapiens) (UniProt P08684); experiment: LTEA_HepaRG_CYP3A4: Life Technologies and Expression Analysis (LTEA) Assay for CYP3A4 using HepaRG (AID 2283487)
In short: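 HepaRG, 48 h exposure, 8-pt CRC from 100 uM (half-log), 0.5% DMSO, duplicates; serum-free induction medium. Readout: CYP3A4 mRNA, qRT-PCR, ACTB/GAPDH/POLR2A normalization. Bidirectional fit vs DMSO.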

[6] = read-out: DNA damage-inducible transcript 3 (DDIT3), DDIT3 (gene 1649); experiment: LTEA_HepaRG_DDIT3: Life Technologies and Expression Analysis (LTEA) Assay for DNA damage-inducible transcript 3 (DDIT3) using HepaRG (AID 2283488)
In short: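 Changes in DDIT3 transcript, in either direction relative to 0.5% DMSO vehicle, were quantified by TaqMan qRT-PCR after 48 h chemical exposure of HepaRG cells at 8 concentrations, maximum 100 uM.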

[7] = read-out: Pro-epidermal growth factor (Homo sapiens) (UniProt P01133); experiment: LTEA_HepaRG_EGF: Life Technologies and Expression Analysis (LTEA) Assay for Epidermal growth factor (EGF) using HepaRG (AID 2283489)
In short: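 EGF transcript measured by Fluidigm TaqMan qRT-PCR with three housekeeping genes for normalization, 48 h after dosing HepaRG cultures in duplicate (top 100 uM, half-log steps, 0.5% DMSO vehicle). Gain or loss relative to DMSO fitted.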

[8] = read-out: Early growth response protein 1 (EGR1) transcription factor, EGR1 (gene 1958); experiment: LTEA_HepaRG_EGR1: Life Technologies and Expression Analysis (LTEA) Assay for Early growth response protein 1 (EGR1) transcription factor using HepaRG (AID 2283490)
In short: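 Read-out is EGR1 mRNA level by qRT-PCR, normalized to three housekeeping genes and analysed for gain or loss of signal against 0.5% DMSO. Source cells: human HepaRG, treated 48 h at up to 100 uM in half-log dilutions.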

[9] = read-out: Ezrin (EZR), EZR (gene 7430); experiment: LTEA_HepaRG_EZR: Life Technologies and Expression Analysis (LTEA) Assay for Ezrin (EZR) using HepaRG (AID 2283491)
In short: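 Read-out is EZR transcript level by qRT-PCR, normalized to three housekeeping genes and fitted bidirectionally against the DMSO control. Human HepaRG cells received test chemicals for 48 h at eight half-log concentrations up to 100 uM in 0.5% DMSO.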

[10] = read-out: Cytochrome P450 3A7 (Homo sapiens) (UniProt P24462); experiment: LTEA_HepaRG_CYP3A7: Life Technologies and Expression Analysis (LTEA) Assay for CYP3A7 using HepaRG (AID 2283492)
In short: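 CYP3A7 transcript measured by qRT-PCR (ACTB, GAPDH, POLR2A normalization) after 48 h chemical exposure of HepaRG cells in duplicate. Eight half-log concentrations, maximum 100 uM, 0.5% DMSO vehicle; bidirectional curve fitting against DMSO baseline.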

CYP3A5 (gene 1577) = experiment: LTEA_HepaRG_CYP3A5: Life Technologies and Expression Analysis (LTEA) Assay for CYP3A5 using HepaRG (AID 2283493)
In short: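 mRNA induction or loss of CYP3A5 assessed in HepaRG after 48 h dosing, 100 uM top concentration, duplicate wells; TaqMan qRT-PCR with ACTB, GAPDH, POLR2A normalization; 0.5% DMSO as negative control.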

[11] = read-out: Fatty Acid-Binding Protein 1 (FABP1), FABP1 (gene 2168); experiment: LTEA_HepaRG_FABP1: Life Technologies and Expression Analysis (LTEA) Assay for Fatty Acid-Binding Protein 1 (FABP1) using HepaRG (AID 2283494)
In short: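 HepaRG, 48 h post-plating switched to serum-free induction medium, then dosed 48 h (duplicate, 8 pts, ≤100 uM, 0.5% DMSO). RNA → Fluidigm TaqMan qRT-PCR, FABP1 normed to ACTB/GAPDH/POLR2A. Bidirectional curve fit vs DMSO.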

[12] = read-out: Cytochrome P450 4A22 (Homo sapiens) (UniProt Q5TCH4); experiment: LTEA_HepaRG_CYP4A22: Life Technologies and Expression Analysis (LTEA) Assay for Cytochrome P450 4A22 (CYP4A22) using HepaRG (AID 2283495)
In short: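 Gene expression measured by qRT-PCR against three housekeeping genes (ACTB, GAPDH, POLR2A), with gain or loss fitted relative to 0.5% DMSO vehicle. HepaRG cultures received 48 h chemical treatment, top concentration 100 uM, half-log steps, duplicate wells.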

[13] = read-out: Cytochrome P450 7A1 (Homo sapiens) (UniProt P22680); experiment: LTEA_HepaRG_CYP7A1: Life Technologies and Expression Analysis (LTEA) Assay for Cytochrome P450 7A1 (CYP7A1) using HepaRG (AID 2283496)
In short: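 Gene expression endpoint in human HepaRG liver cells treated for 48 h with test chemicals (up to 100 uM, 0.5% DMSO). Values come from bidirectional concentration-response fitting versus DMSO.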

[14] = read-out: Glutathione S-Transferase (GSTA2), GSTA2 (gene 2939); experiment: LTEA_HepaRG_GSTA2: Life Technologies and Expression Analysis (LTEA) Assay for Glutathione S-Transferase (GSTA2) using HepaRG (AID 2283497)
In short: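 HepaRG, 48 h dosing, 8-pt half-log CRC from 100 uM, 0.5% DMSO vehicle, n=2; RNA → Fluidigm TaqMan qRT-PCR; GSTA2 vs ACTB/GAPDH/POLR2A; gain/loss fit vs DMSO.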

[15] = read-out: Glutamate-cysteine ligase catalytic (GCLC), GCLC (gene 2729); experiment: LTEA_HepaRG_GCLC: Life Technologies and Expression Analysis (LTEA) Assay for Glutamate-cysteine ligase catalytic (GCLC) using HepaRG (AID 2283498)
In short: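 Read-out is GCLC transcript level by Fluidigm-based TaqMan qRT-PCR, normalized to three housekeeping genes and fitted in both directions relative to 0.5% DMSO. Human HepaRG cells received chemicals for 48 h, up to 100 uM.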

CYP2E1 (gene 1571) = experiment: LTEA_HepaRG_CYP2E1: Life Technologies and Expression Analysis (LTEA) Assay for CYP2E1 using HepaRG (AID 2283485)
In short: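 Differentiated HepaRG cells were treated in duplicate for 48 h with chemicals in 0.5% DMSO, from 100 uM downward in half-log dilutions. RNA was then analysed by qRT-PCR for CYP2E1 induction or loss.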

Measured: AC50

Sequence of Cytochrome P450 3A7 (Homo sapiens) (P24462 whole entry, looked up): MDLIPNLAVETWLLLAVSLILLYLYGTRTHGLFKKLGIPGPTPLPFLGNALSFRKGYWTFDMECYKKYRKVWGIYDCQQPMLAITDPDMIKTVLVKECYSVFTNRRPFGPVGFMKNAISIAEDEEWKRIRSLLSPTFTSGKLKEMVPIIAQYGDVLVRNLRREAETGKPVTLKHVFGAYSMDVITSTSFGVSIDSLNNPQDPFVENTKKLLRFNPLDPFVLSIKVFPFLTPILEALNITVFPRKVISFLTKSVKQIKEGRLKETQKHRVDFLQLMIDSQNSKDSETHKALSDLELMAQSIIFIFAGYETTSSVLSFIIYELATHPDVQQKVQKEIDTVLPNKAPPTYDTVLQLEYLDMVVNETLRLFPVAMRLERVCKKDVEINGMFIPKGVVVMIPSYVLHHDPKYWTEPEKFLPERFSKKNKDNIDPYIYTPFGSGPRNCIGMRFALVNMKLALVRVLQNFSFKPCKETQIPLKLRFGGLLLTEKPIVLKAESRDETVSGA
Sequence of Cytochrome P450 2C19 (Homo sapiens) (P33261 whole entry, looked up): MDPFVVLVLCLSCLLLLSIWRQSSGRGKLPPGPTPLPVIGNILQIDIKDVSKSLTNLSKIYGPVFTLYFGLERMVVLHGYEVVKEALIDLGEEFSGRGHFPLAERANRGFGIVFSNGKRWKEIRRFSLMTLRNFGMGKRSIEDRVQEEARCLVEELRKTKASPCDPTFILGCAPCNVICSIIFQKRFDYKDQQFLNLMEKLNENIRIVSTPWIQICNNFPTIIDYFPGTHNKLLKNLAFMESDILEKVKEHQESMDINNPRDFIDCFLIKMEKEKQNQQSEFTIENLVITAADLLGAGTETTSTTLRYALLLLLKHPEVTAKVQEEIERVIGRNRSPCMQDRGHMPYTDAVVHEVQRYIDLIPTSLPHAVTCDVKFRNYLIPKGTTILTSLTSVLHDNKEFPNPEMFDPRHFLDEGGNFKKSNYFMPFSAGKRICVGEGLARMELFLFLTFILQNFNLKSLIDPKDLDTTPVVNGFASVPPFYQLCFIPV
Sequence of Cytochrome P450 3A4 (Homo sapiens) (P08684 whole entry, looked up): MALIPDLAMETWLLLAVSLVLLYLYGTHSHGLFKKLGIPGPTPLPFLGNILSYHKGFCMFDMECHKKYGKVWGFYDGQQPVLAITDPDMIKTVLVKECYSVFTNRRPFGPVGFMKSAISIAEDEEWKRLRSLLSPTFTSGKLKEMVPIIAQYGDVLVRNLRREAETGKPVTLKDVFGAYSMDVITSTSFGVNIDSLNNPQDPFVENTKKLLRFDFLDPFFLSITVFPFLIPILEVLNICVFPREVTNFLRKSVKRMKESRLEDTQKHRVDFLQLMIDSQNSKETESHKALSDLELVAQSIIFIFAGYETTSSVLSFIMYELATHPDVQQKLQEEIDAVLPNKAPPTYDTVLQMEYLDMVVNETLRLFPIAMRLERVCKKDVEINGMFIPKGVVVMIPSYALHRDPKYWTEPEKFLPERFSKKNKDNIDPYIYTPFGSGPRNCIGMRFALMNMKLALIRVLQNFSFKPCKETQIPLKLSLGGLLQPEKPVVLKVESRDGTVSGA

COC(=O)CC(=O)OC
inactive: [1] | [2] | CYP2C8 (gene 1558) | CYP2C9 (gene 1559) | CYP4A11 (gene 1579) | [6] | [7] | [8] | [9] | CYP3A5 (gene 1577) | [12] | [14] | [15]
active: [3] 1.93 µM | [4] 3.31 µM | [5] 2.53 µM | [10] 3.64 µM | [11] 50 µM | [13] 50 µM

CC(C)=CCCC(C)CCO (stereo unspecified)
inactive: [2] | [4] | CYP2C8 (gene 1558) | CYP2C9 (gene 1559) | CYP2E1 (gene 1571) | CYP4A11 (gene 1579) | [5] | [6] | [7] | [8] | [9] | CYP3A5 (gene 1577) | [12] | [13] | [14] | [15]
active: [1] 50 µM | [3] 11.7 µM

Oc1ccc2c(c1)-c1ccccc1C2
inactive: [2] | [4] | CYP2C8 (gene 1558) | CYP2C9 (gene 1559) | CYP4A11 (gene 1579) | [5] | [6] | [7] | [8] | [9] | [10] | CYP3A5 (gene 1577) | [11] | [12] | [14] | [15]
active: [1] 21.4 µM | [3] 50 µM | [13] 4.87 µM

O=c1n(CC2CO2)c(=O)n(CC2CO2)c(=O)n1CC1CO1 (stereo unspecified)
active: [5] 78.3 µM
inactive: [1] | [2] | [3] | [4] | CYP2C8 (gene 1558) | CYP2C9 (gene 1559) | CYP4A11 (gene 1579) | [6] | [7] | [8] | [9] | [10] | CYP3A5 (gene 1577) | [11] | [12] | [13] | [14] | [15]

O=C(OC[C@H]1O[C@@H](OC(=O)c2cc(O)c(O)c(OC(=O)c3cc(O)c(O)c(O)c3)c2)[C@H](OC(=O)c2cc(O)c(O)c(OC(=O)c3cc(O)c(O)c(O)c3)c2)[C@@H](OC(=O)c2cc(O)c(O)c(OC(=O)c3cc(O)c(O)c(O)c3)c2)[C@@H]1OC(=O)c1cc(O)c(O)c(OC(=O)c2cc(O)c(O)c(O)c2)c1)c1cc(O)c(O)c(OC(=O)c2cc(O)c(O)c(O)c2)c1
inactive: [1] | [7] | [8] | [9] | [15]
active: [2] 9.48 µM | [3] 10.2 µM | [4] 15.2 µM | CYP2C8 (gene 1558) 15.2 µM | CYP2E1 (gene 1571) 5.26 µM | CYP4A11 (gene 1579) 10.4 µM | [5] 11.3 µM | [6] 4.58 µM | [10] 8.99 µM | CYP3A5 (gene 1577) 4.94 µM | [11] 7.91 µM | [12] 12.4 µM | [13] 9.29 µM

O=C(O)c1cccc(N(Cc2cccnc2)c2ccc(OC(F)F)c(OC(F)F)c2)c1
inactive: [1] | [2] | [3] | [4] | CYP2C8 (gene 1558) | CYP4A11 (gene 1579) | [6] | [9] | [10] | CYP3A5 (gene 1577) | [12] | [14] | [15]
active: CYP2E1 (gene 1571) 5.18 µM | [5] 43.5 µM | [8] 50 µM | [11] 87 µM | [13] 4.48 µM
